# Screens as filed in PubChem BioAssay.
# An excerpt weighted towards active compounds, which were near 9.4% of everything screened.
# SARS PLpro yeast – blocks SARS-CoV papain-like protease in a yeast assay; S. cerevisiae expressing SARS-CoV PLpro, growth rescue; Potency, µM (titrated, usually from 32.9 µM), usual class: activators; actives 0.19% (n = 330,000); AID 485353; calls by dose curve; also: nearly all actives have a fitted effect of over 55% in size
# AMA1 RON2 block – inhibitors of Plasmodium falciparum AMA1-RON2 interaction. AlphaScreen AMA1-biotinylated RON2 peptide binding. Potency, µM (titrated, usually from 58.2 µM), usual class: inhibitors. actives 0.2% (n = 360,000); also: nearly all actives have a fitted effect of over 45% in size
#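 AMA1 (3D7) with his tag at 25 nM final met compounds first, then biotinylated RON2 peptide at 25 nM; detection used donor plus acceptor beads, 10 µg/mL apiece, read by AlphaScreen after 30 min at room temperature.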
# Pf growth 96h – P. falciparum growth inhibition at 96 hour, primary screen for plastid delayed-death inhibitors. P. falciparum luciferase reporter growth, 96 h. Potency, µM (series often up to 28.7 µM), most hits filed as inhibitors. actives 6.9% (n = 320,000)
#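 Compounds incubated with erythrocytes infected by luciferase-expressing P. falciparum (2% hematocrit, 0.05% parasitemia final) for 96 hours, 37 C in 5% CO2. Growth inhibition scored as decreased luciferase luminescence.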
# Pf growth 48h – inhibits P. falciparum growth in the first generation, 48 h | actives 5.9% (n = 310,000) | Potency, µM (doses to about 28.7 µM), actives largely listed as inhibitors | P. falciparum luciferase growth in erythrocytes, 48 h
#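 Luciferase-expressing parasites in RBCs, 2% Hct / 0.1% parasitemia final; RPMI 1640 + 0.5% Albumax; 37 C, 5% CO2, one generation; luminescence read-out, lower signal = inhibition.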
# Numbers stand for hits; - = inactive; ? = inconclusive; . = not tested or not shown; [ ] = dose if it differs, or a comment. Unless noted, calls follow the shape of the dose curve; as a rule, active = well fitted curve in the direction sought with a large enough effect; inconclusive = small, poorly fitted or top-dose-only effect, or another doubt; inactive = no such curve, though single readings can be large; an effect the other way counts as inactive or inconclusive.
SMILES,SARS PLpro yeast,AMA1 RON2 block,Pf growth 96h,Pf growth 48h
NC(=O)CC(NC(=O)c1ccc(Br)cc1)c1ccc(N2CCCCCCC2)c([N+](=O)[O-])c1 (stereo not drawn),-,-,2.9µM,-
O=C(CCCCCBr)N1CCC(CC2CC(c3cccc(Br)c3)=NO2)(C(=O)NCC2CCCCC2)CC1 (stereo not drawn),-,-,5.22µM,?
COC(=O)[C@]1(C)N[C@H](CN(C)S(=O)(=O)c2ccc(F)cc2)[C@@H]2C(=O)N(Cc3ccccc3)C(=O)[C@@H]21,-,-,.,.
CN(C)c1ccc2nc3c(=O)[nH]c(=O)nc-3n(CC(O)C(O)C(O)CO)c2c1 (stereo not drawn),-,-,-,4.15µM
O=C(CCCN1C(=O)S/C(=C/c2ccccc2)C1=S)Nc1ccc(C(=O)O)cc1,-,-,?,-
O=S(=O)(c1ccc2nc(-c3ccccc3)[nH]c2c1)N1CCN(c2ccc(Cl)cc2)CC1,-,-,?,12µM
Cc1ccc(-n2c(SCC(=O)c3c(N)n(C4CC4)c(=O)[nH]c3=O)nnc2N2CCOCC2)cc1,-,-,?,10µM
COc1ccc(Nc2nc(N)nc(CSC(=S)N3CCN(c4ccccc4)CC3)n2)cc1,-,-,12µM,?
CSc1ccccc1NC(=O)c1ccc(CN2CCOCC2)cc1,-,-,-,-[5.75 µM]
C/C(=C\c1ccccc1)CN1CCN(Cc2ccc(C)o2)C(CCO)C1 (stereo not drawn),-,-,2.08µM,?
CC(C)(C)NC(=O)c1ccc2c(c1)N(CC(=O)N1CCCC1)C(=O)C(C)(C)O2,-,-,?,-
CCCCCCC(c1c(C)n(C)n(-c2ccccc2)c1=O)c1c(C)n(C)n(-c2ccccc2)c1=O,-,-,-,13µM
CSC1=NCCN1C(=O)c1ccc(S(=O)(=O)N(C)C)cc1,-,-,?,.
O=C(Nc1ccc(OC(F)(F)F)cc1)N1CCN(c2ccnc3cc(Cl)ccc23)CC1,-,-,?,?
COc1ccc(-n2c(C)nnc2SCC(=O)N2C(C)CCCC2C)cc1 (stereo not drawn),-,-,-,-
CNC(=O)c1cc(Nc2nnc(-c3ccc(O)cc3)c3ccccc23)ccc1OC,-,-,-,?
CCc1noc(C)c1C(=O)N1CCCC(C(=O)c2cc(F)ccc2F)C1 (stereo not drawn),-,-,-,-
Nc1nc(NCCCN2CCOCC2)nc(Nc2cccc(Cl)c2)c1[N+](=O)[O-],-,-,?,5.9µM
COc1cc(OC)cc(C(=O)NC(C(=O)NCCN(C)C)C23CC4CC(CC(C4)C2)C3)c1 (stereo not drawn),-,-,-[5.75 µM],?
c1ccc(-c2ccc(CN3CCSCC3)cc2)cc1,-,-,13.1µM,-
CN(C)c1nc(N(C)C)nc(N2CC(=O)N(c3ccccc3)C2=N)n1,-,-,-,2.9µM
CCOc1cc(-c2noc(CCC(=O)Nc3cccnc3)n2)ccc1OC,-,-,-,-
Cc1ccc2cccc(Oc3ncnc4scc(-c5ccccc5)c34)c2n1,-,-[2.32 µM],?,10.4µM
Cc1cccc(-n2cnc3c(sc4nc(N5CCOCC5)c5c(c43)CCCC5)c2=O)c1,-,-,?,2.1µM
O=C(Nc1cccc([N+](=O)[O-])c1)c1ccccc1,-,-,-,-
SMILES,SARS PLpro yeast,AMA1 RON2 block,Pf growth 96h,Pf growth 48h
Cc1ccc(-c2nn(-c3cc(Cl)ccc3[N+](=O)[O-])c(=O)c3ccccc23)cc1,-,?,12µM,?
O=C1CC(C(=O)N2CCN(c3ccccc3)CC2)CN1Cc1ccccc1 (stereo not drawn),-,-,.,.
COC(=O)c1[nH]c2cccc(C)c2c1NC(=O)CN1CCN(C(=O)c2ccco2)CC1,-,-,11.7µM,?
CCCCNC(=O)c1sc2ncnc(N3CCc4ccccc4C3)c2c1C,-,-,15µM,?
CCCCOc1ccc(C(=O)Nc2cccc(-n3cnnn3)c2)cc1OC,-,-,9.3µM,?
COc1ccc(CC(=O)Nc2cccc(C(C)=O)c2)cc1S(=O)(=O)N1CCOCC1,-,-,-,-
Nc1nonc1-n1nnc(C(=O)N/N=C/c2cc(Br)ccc2O)c1CNc1ccccc1,?,-,?,?
COc1ccc(C(=O)Nc2ccccc2C(=O)Nc2ccncc2)cc1,-,-,-,10µM
C=CCn1c(C(c2ccccc2)c2ccccc2)n[nH]c1=S,-,-,3.7µM,-
COc1ccc(OC)c(NC(=O)CC2(CC(=O)O)CCCC2)c1,-,-,-,-
Nc1nc(NCCCN2CCOCC2)nc(Nc2ccc(Cl)cc2)c1[N+](=O)[O-],-,-,-,?
CCC(C)NC(=O)COC(=O)c1cccnc1Nc1ccccc1F (stereo not drawn),-,-,-,-
Cc1ccc(S(=O)(=O)NCCC(=O)OCC(=O)N(Cc2ccccc2)C(C)(C)C)cc1C,-,-,-,-
O=C(c1ccc([N+](=O)[O-])o1)N1CCN(c2nc3ccc(F)cc3s2)CC1,-,-,1.2µM,2.3µM
Cc1ccc(C(=O)N/C(=C\c2sccc2C)C(=O)NCc2ccco2)cc1,-,-,3.29µM,-
Cc1c(C(=O)Nc2ccc(F)cc2)oc2ccc(S(=O)(=O)N3CCC4(CC3)OCCO4)cc12,-,-,?,9.28µM
CCCC1=C(C(=O)OCC)C(c2ccc(OC)c(CSc3ccccn3)c2)C(C#N)=C(N)O1 (stereo not drawn),-,-,?,9.3µM
c1ccc(Nc2c3c(nc4ncnn24)CCC3)cc1,-,-,11.7µM,-
NC(N)=NCCCC(NC(=O)c1ccccc1)C(=O)Nc1ccc([N+](=O)[O-])cc1 (stereo not drawn),.,-,9.3µM,?
O=C(NCc1n[nH]c(=S)n1-c1ccccc1Cl)c1ccc(S(=O)(=O)N2CCCCC2)cc1,-,-,?,-
COC(=O)C1=C(C)NC(C)=C(C(=O)OCCN(C)Cc2ccccc2)C1c1cccc([N+](=O)[O-])c1 (stereo not drawn),-,-,2.1µM,1.7µM
COc1ccccc1-c1nnc2sc(C3CCCCC3)nn12,-,-,-,10µM
COc1ccc(N(CC(=O)NCc2ccc(Cl)cc2)S(=O)(=O)c2ccccc2[N+](=O)[O-])c(OC)c1,-,-,-,8.28µM
COc1ccc(-c2nn(-c3ccccc3)cc2/C=N/O)cc1OC,-,-,-,-
Cc1ccccc1/C=C\c1nc2ccccc2c(=O)[nH]1,-,-,-,?
SMILES,SARS PLpro yeast,AMA1 RON2 block,Pf growth 96h,Pf growth 48h
CNc1ccccc1C(=O)OCC(=O)N1CCN(c2ccc(OC)cc2)CC1,-,-,-,-
CCOc1cc(CNCCCN2CCOCC2)ccc1OCC(=O)Nc1cccc2ccccc12,-,-,2.6µM,2.9µM
COc1ccc(-c2nnc(Nc3nc4c(OC)cccc4s3)o2)c(OC)c1,-,-,-,10µM
O=C(Nc1nc(-c2ccc(S(=O)(=O)N3CCCC3)cc2)cs1)C1COc2ccccc2O1 (stereo not drawn),-,-,-,9.28µM
COc1ccccc1C1N(c2cc(Cl)ccc2OC)C(=O)C2CCCN21 (stereo not drawn),-,-,-,.
COc1cccc(CNC(=O)COc2cccc(-n3cnnn3)c2)c1,-,-,-,-
